Experimental data taken from PubChem BioAssay.
Activity calls are given as the source filed them.

Tests used:
[1] = tested on: Human papillomavirus type 1a protein E7 (residues 44-93); assay: small molecules binding HPV E7 44-93 – biochemical, small-molecule microarray, residues 44-93, 635 nm fluorescence, primary screen (AID 1108); settings: fluorescence 635 nm, higher = more signal;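 also: E7 fragment applied at 1 µg/mL in TBST for 1 h at 4 C; score combines spot fluorescence with its signal to noise ratio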
[2] = hepatitis C replication reporter changes, two-sided – Huh7 cells, luciferase reporter, HCV replication inhibitor project, primary screen (AID 1109); settings: Huh7 HCV replicon luciferase reporter, 48 h; higher = more signal;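 also: huh7 hepatoma cells harbouring a luciferase neomycin HCV replicon reporter; luciferase luminescence as measure of HCV replicon replication; test concentration not given here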
[3] = target: Left-right determination factor 2 (Homo sapiens) (UniProt O00292); assay: small molecules binding LEFTY2 protein – biochemical, small-molecule microarray, 635 nm fluorescence scan, primary screen (AID 1110); settings: higher = more signal
[4] = target: Calmodulin-1 (Homo sapiens) (UniProt P0DP23); assay: small molecules binding calmodulin-1 with EGTA – biochemical, small-molecule microarray, Cy5-labelled CALM1, profiling panel (AID 1111); settings: Cy5-CALM1 binding fluorescence, higher = more signal;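 also: labelled calmodulin applied in Tris saline Tween buffer holding calcium plus EGTA and DTT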
[5] = target: Calmodulin-1 (Homo sapiens) (UniProt P0DP23); assay: small molecules binding Ca-loaded calmodulin-1 – biochemical, small-molecule microarray, Cy5-labelled CALM1, plus calcium, artefact control for SMM control-protein annotation, profiling panel (AID 1112); settings: Cy5-CALM1 binding fluorescence, higher = more signal;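 also: score merges spot fluorescence with signal to noise from triplicate slides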
[6] = probe aWnt5a binding to arrayed compounds – biochemical, biotinylated probe, 635/667 nm fluorescence, primary screen (AID 1113); settings: small-molecule microarray, higher = more signal;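 also: score merges 667 nm fluorescence intensity with signal-to-noise per printed feature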
[7] = probe aShh binding to arrayed compounds – biochemical, biotinylated probe, 635/667 nm fluorescence, primary screen (AID 1114); settings: small-molecule microarray, higher = more signal;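 also: probe is biotin-labelled aShh protein from a stem cell growth factor screen; measures binding of labelled protein to compounds printed on the slide; score merges feature fluorescence at 667 nm with signal-to-noise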
[8] = probe aNog binding to arrayed compounds – biochemical, biotinylated probe, 635/667 nm fluorescence, primary screen (AID 1115); settings: small-molecule microarray, higher = more signal;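 also: probe is biotinylated aNog protein used at 0.15 µg/mL for 1 h at 4 C; z-score combines 667 nm fluorescence of each spot with its signal to noise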
[9] = target: Torsin-1A-interacting protein 1 (Homo sapiens) (UniProt Q5JTV8); assay: compound microarray binding of lysate hLAP1 – cell lysate, small-molecule microarray, COS7 lysate, 635/667 nm fluorescence, primary screen (AID 1116); settings: 635 nm fluorescence, higher = more signal
[10] = target: Alpha-bungarotoxin (Bungarus multicinctus) (UniProt P60615); assay: compounds binding labelled alpha-BTX control protein – biochemical, small-molecule microarray, Alexa647 label, 635/667 nm fluorescence, artefact control for SMM control protein annotation, profiling panel (AID 1117); settings: alpha-BTX-A647 binding fluorescence, higher = more signal
Albumin (Bos taurus) = Albumin (Bos taurus) (UniProt P02769); assay: compounds binding labelled BSA control protein – biochemical, small-molecule microarray, Alexa647 label, 635/667 nm fluorescence, artefact control for SMM control protein annotation, profiling panel (AID 1118); settings: BSA-A647 binding, fluorescence 635 nm, higher = more signal;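 also: score merges 667 nm emission intensity and signal-to-noise per printed compound spot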
[11] = probe aXIP binding to arrayed compounds – biochemical, NeuroSMM set, 635/667 nm fluorescence, primary screen (AID 1119); settings: small-molecule microarray, higher = more signal, called active from +8 up or from −8 down;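 also: probe is the protein aXip251-270 applied at 1 µg/mL to compound-printed slides; binding of probe to printed compounds measured as 667 nm fluorescence plus signal to noise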
[12] = probe aNOTCH3 binding on compound microarray – biochemical, small-molecule microarray, 635/667 nm fluorescence, primary screen (AID 1120); settings: higher = more signal;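 also: probe is a biotin-tagged antibody raised against NOTCH3 rather than NOTCH3 protein; score merges spot fluorescence near 667 nm with spot signal to noise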
[13] = probe aNOTCH2 binding on compound microarray – biochemical, small-molecule microarray, 635/667 nm fluorescence, primary screen (AID 1121); settings: higher = more signal;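 also: score merges feature fluorescence read at 667 nm with its signal to noise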
[14] = target: Carbonic anhydrase 2 (Homo sapiens) (UniProt P00918); assay: compounds binding carbonic anhydrase 2 – biochemical, small-molecule microarray, Alexa647-labelled CAII, profiling panel (AID 1122); settings: CAII-A647 binding fluorescence, higher = more signal
[15] = COS7 lysate on small-molecule microarray, probe aHis, 635 nm (AID 1123); settings: COS7 cell lysate, fluorescence, higher = more signal;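 also: z-score combines 667nm fluorescence intensity with signal-to-noise per printed compound spot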
[16] = probe aLAP1 signal on lysate-treated microarray – cell lysate, small-molecule microarray, COS7 lysate, primary screen (AID 1124); settings: probe aLAP1, fluorescence, higher = more signal;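 also: lysate comes from COS7 cells expressing LAP1 and is applied at 0.3 µg/mL; score merges spot fluorescence near 667 nm with signal-to-noise over triplicate slides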
Sam68 (KHDRBS1) = assay: compounds binding KHDRBS1 protein – biochemical, small-molecule microarray, 635 nm fluorescence, primary screen (AID 1125); settings: higher = more signal;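 also: score merges 667 nm channel intensity with signal to noise over triplicate slides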
[17] = tested on: Chordin-like protein 2 (CHRDL2); assay: compounds binding chordin-like 2 – biochemical, small-molecule microarray, 635 nm fluorescence, primary screen (AID 1126); settings: fluorescence 635 nm, higher = more signal;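 also: printed compound slides probed with Chrdl2 protein at 4 µg/mL for 1 h at 4 C; score merges 667 nm emission intensity with signal to noise over three replicate slides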
[18] = target: Concanavalin-A (Canavalia ensiformis) (UniProt P02866); assay: compounds binding concanavalin A lectin – biochemical, small-molecule microarray, Alexa647 label, 635 nm, artefact control for SMM control protein annotation, primary screen (AID 1127); settings: ConA-A647 binding fluorescence, higher = more signal;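 also: z combines 667 nm emission intensity with signal-to-noise across three replicate slides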
Sequence of Concanavalin-A (Canavalia ensiformis) (P02866 whole entry, looked up): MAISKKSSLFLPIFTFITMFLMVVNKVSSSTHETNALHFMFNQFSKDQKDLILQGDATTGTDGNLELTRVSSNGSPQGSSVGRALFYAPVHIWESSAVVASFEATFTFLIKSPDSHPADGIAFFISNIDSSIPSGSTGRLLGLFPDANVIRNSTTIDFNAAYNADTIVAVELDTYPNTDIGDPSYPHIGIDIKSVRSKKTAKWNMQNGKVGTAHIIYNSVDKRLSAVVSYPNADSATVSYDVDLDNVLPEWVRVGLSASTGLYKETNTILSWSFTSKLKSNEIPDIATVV

Sequence of Albumin (Bos taurus) (P02769 whole entry, looked up): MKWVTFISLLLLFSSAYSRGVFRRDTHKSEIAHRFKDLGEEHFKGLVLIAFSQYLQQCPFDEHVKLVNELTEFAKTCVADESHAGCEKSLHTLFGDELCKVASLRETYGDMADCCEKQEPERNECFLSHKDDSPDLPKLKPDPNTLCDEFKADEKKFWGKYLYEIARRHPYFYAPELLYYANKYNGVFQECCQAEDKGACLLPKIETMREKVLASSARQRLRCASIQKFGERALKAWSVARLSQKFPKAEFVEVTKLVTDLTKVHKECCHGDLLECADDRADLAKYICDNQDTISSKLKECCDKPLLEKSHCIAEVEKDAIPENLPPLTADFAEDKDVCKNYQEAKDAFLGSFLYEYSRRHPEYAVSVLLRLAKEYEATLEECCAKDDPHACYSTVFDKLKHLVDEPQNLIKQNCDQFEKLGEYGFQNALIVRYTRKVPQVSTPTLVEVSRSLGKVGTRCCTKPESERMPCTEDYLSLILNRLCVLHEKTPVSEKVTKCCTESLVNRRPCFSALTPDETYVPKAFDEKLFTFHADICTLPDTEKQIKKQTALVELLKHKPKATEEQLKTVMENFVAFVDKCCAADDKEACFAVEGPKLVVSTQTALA
Sequence of Left-right determination factor 2 (Homo sapiens) (O00292 whole entry, looked up): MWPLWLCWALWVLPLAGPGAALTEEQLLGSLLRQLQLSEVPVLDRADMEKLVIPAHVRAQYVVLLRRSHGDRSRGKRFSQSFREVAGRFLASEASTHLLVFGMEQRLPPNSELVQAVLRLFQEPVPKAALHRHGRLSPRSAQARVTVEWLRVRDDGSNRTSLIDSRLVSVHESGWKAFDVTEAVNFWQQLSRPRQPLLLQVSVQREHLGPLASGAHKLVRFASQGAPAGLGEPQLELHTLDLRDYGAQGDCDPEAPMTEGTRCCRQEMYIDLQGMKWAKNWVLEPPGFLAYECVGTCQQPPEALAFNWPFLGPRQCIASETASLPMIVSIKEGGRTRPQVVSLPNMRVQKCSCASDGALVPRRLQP
Sequence of Torsin-1A-interacting protein 1 (Homo sapiens) (Q5JTV8 whole entry, looked up): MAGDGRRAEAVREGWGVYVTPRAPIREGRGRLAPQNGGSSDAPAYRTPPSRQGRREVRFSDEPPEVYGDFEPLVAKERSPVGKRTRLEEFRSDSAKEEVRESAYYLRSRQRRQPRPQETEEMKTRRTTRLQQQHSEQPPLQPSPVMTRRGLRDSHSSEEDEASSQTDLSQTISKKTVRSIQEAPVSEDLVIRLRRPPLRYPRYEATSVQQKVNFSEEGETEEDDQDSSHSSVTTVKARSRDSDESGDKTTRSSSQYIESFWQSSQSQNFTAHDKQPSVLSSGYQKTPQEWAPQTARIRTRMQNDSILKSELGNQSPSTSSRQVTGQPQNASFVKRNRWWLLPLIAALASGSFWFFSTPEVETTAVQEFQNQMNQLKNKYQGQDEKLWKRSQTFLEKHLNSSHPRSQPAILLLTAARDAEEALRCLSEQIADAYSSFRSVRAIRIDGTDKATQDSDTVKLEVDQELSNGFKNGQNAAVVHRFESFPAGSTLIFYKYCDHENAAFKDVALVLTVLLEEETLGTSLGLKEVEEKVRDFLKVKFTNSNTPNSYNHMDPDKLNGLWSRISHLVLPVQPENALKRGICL
Sequence of Alpha-bungarotoxin (Bungarus multicinctus) (P60615 whole entry, looked up): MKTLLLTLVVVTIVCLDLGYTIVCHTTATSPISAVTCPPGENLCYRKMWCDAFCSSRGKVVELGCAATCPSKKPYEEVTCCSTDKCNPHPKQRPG

SMILES | composite z-score [1] | z-score [2] | composite z-score [3] | composite z-score [4] | composite z-score [5] | composite z-score [6] | composite z-score [7] | composite z-score [8] | composite z-score [9] | composite z-score [10] | composite z-score (Albumin (Bos taurus)) | composite Z-score [11] | composite z-score [12] | composite z-score [13] | composite z-score [14] | composite z-score [15] | composite z-score [16] | composite z-score (Sam68 (KHDRBS1)) | composite z-score [17] | composite z-score [18]
CCc1cc2c(nc1CC)CCN(CCC(C)=NOCC[C@@H]1C=C[C@H](OC(C)=O)[C@@H](COC(C)=O)O1)C2 | 1.11 | -0.879 | 0.879 | -0.307 | -1.2 | 0.0209 | -0.167 | -0.4 | 1.01 | 0.147 | 0.466 | 0.497 (inactive) | 0.493 | -0.0798 | 0.0943 | -0.119 | 0.277 | 1.23 | 0.412 | 0.446
CC(CCN1CCCc2nc(C)c(C)cc21)=NOC[C@@H](C)[C@H](OCc1ccccc1)C(C)C | -1.39 | -0.148 | -0.196 | -1 | -0.387 | -0.0685 | -0.138 | -0.255 | -0.187 | -1.1 | -0.453 | 0.081 (inactive) | -0.0918 | -0.0878 | -0.358 | 0.816 | -0.432 | -0.818 | -0.621 | -0.691
C=CC[C@@H]1C=C[C@H](Oc2ccc(C)cc2)[C@@H](COC(=O)NCc2cccc3ccccc23)O1 | 0.286 | -2.78 | 0.129 | -0.716 | -0.547 | -0.0271 | -0.0793 | -0.0496 | 0.0431 | -0.212 | 0.427 | 0.339 (inactive) | -0.0328 | -0.127 | 0.023 | 0.502 | -0.106 | -0.256 | 0.338 | -0.749
CC(CCN1CCCc2nc(C)c(C)cc21)=NO[C@H](C)c1cn([C@H](CO)Cc2ccccc2)nn1 | 1.01 | -1.73 | 0.796 | -0.276 | -0.519 | -0.0704 | -0.16 | 0.029 | 0.613 | -0.207 | 0.177 | 0.271 (inactive) | 0.159 | -0.112 | 0.236 | 0.497 | 0.0249 | 1.28 | 0.618 | -0.113
CC(=O)OC[C@H]1O[C@@H](ON=C(C)CCN2CCCCc3nc(C)c(C)cc32)[C@H](OC(C)=O)[C@@H](OC(C)=O)[C@@H]1OC(C)=O | 1.16 | -0.997 | 0.962 | -0.336 | -0.767 | -0.0337 | 0.0121 | -0.0129 | 0.479 | -0.546 | 0.536 | -0.288 (inactive) | 0.0282 | -0.115 | 0.163 | 0.773 | -0.0796 | 1.29 | 1.27 | 0.289
O=C1[C@H]2[C@H]3[C@H](O)[C@H](O)CC(=NO[C@@H]4O[C@H](CO)[C@@H](O)[C@H](O)[C@H]4O)[C@@H]3CC[C@H]2C(=O)N1C1CCCCC1 | 0.578 | -0.0851 | 0.616 | 0.159 | -0.616 | 0.0101 | -0.0593 | -0.198 | 0.0912 | 0.0069 | -0.156 | 0.178 (inactive) | 0.0876 | -0.141 | -0.121 | 0.139 | -0.1 | 0.317 | 0.629 | 0.601
